Bioassay records (PubChem)
Only some compounds are listed: those with a hit (about 4.7% of all), similar ones and a draw of the others.
TWEAK-Fn14 inh – TWEAK-Fn14 signaling inhibition; inhibition, % at 10 µM; TWEAK-stimulated Fn14 reporter cells, luciferase luminescence, 8 h; 360,000 compounds, 2% hits; in the data active = inhibition above about 50%
HSP90 inh – blocks HSP90-mediated luciferase refolding in reticulocyte lysate | Rabbit reticulocyte lysate, luciferase refolding luminescence, 3 h | inhibition, % at 5.6 µM | 290,000 compounds, 0.91% hits;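 active = inhibition above the screen-wide mean plus 3 SD, computed separately per campaign, cut at about 16% in these data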;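 also: 0% = DMSO wells and 100% = 60 µM geldanamycin wells; inhibitors lower the luminescence because luciferase stays unfolded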
HSF-1 act – increases HSF-1 driven luciferase reporter signal | NIH3T3-HGL HSF-1 luciferase reporter, MG132, 8 h; 100% = twice DMSO control signal | activation, % at 9 µM | 300,000 compounds, 1.7% hits | AID 504408;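 active = mean replicate activation of at least 50% with a set share of replicates each reaching 50%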;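 also: 0% = median of the neutral control wells and 100% = twice that signal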
HSF1 inhib – HSF1 inhibition | activity change, negative = inhibition, % at 7.5 µM (by protocol) | AID 2098 | 300,000 compounds, 0.77% hits | NIH3T3-HGL HSE-luciferase, MG132-induced, luminescence 8 h; hits give low values;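 active = more than half of replicate wells show activity change below -50%, luminescence cut by over half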;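 also: luciferase reports HSF-1 transcriptional activity via heat shock element; 0% = median of DMSO wells and -100% = zero luminescence signal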
TROY signal inh – inhibitors of TROY-dependent NF-kB signaling; Q293 LMP1-TROYcd NF-kB luciferase reporter, 4 h; AID 1347056; inhibition, % at 10 µM; 360,000 compounds, 0.98% hits;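 active = compounds whose plate-normalised and pattern-corrected inhibition of the luciferase reporter signal at the single screening dose is 50% or more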
EBV LMP1 NFkB – inhibitors of Epstein-Barr LMP1-induced NF-kappaB reporter; LMP1-induced NF-kappaB luciferase reporter cells, luminescence; inhibition, % at 12.5 µM; AID 504558; 350,000 compounds, 0.69% hits; in the data active = inhibition above about 41%;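 also: 0% = neutral control wells and 100% = reference inhibitor control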
Numbers without * were called inactive; ? = inconclusive; nt = no result shown.

SMILES	TWEAK-Fn14 inh	HSP90 inh	HSF-1 act	HSF1 inhib	TROY signal inh	EBV LMP1 NFkB
CCC(=O)c1ccc(OCC(=O)Nc2cccc(S(=O)(=O)N3CCCCCC3)c2)cc1	54*	nt	nt	nt	31	17
COc1ccc(C(=O)c2c[nH]c(C(=O)NCc3ccco3)c2)cc1	1	3	-2	8	-2	-12
COc1ccc2c(c1)c(CC(=O)Nc1nnc(C3CC3)s1)c(C)n2C(=O)c1ccc(Cl)cc1	58*	13	-55	-43	53*	48*
CC(=C/c1ccccc1)/C=N/NC(=O)c1ccccn1	44	17*	31	10	-12	32
COc1ccc(/C(CC2OC(=O)c3ccccc32)=N\NC(N)=O)cc1 (stereo not given)	2	1	37	14	-16	65*
CC(C)c1ccc(NC(=O)C2Cc3c(-c4cccc(F)c4)ccnc3O2)cc1 (stereo not given)	-62	nt	nt	nt	9	nt
C#CCN1C(=O)S/C(=C/c2cc(C)n(CC)c2C)C1=O	-12	0	58*	7	-46	-34
CCNC(=S)Nc1sc2c(c1C#N)CCC(C)C2 (stereo not given)	-23	2	10	3	-47	59*
O=C(NCC1CCCO1)c1nn2c(C(F)(F)F)cc(-c3cc(Br)cs3)nc2c1Br (stereo not given)	-7	1	62*	19	5	-13
CCNc1nc(NCC)n2c(SCC(=O)Nc3ccc(Br)cc3F)nnc2n1	9	nt	2	6	-6	1
CCOC(=O)C(=Cc1ccc(OCc2ccc([N+](=O)[O-])cc2)c(OC)c1)C(=O)OCC	58*	1	77*	40	30	-7
COc1ccc(S(=O)(=O)NCc2csc(C)n2)cc1OC	-5	0	-6	-13	4	nt
O=C(COc1ccc(Cl)cc1Cl)Nc1ccc(Cl)cn1	54*	8	24	10	4	-35
O=C(/C(=N/N=C/c1ccc(O)c(O)c1)c1ccccc1)c1ccccc1	5	-3	90*	36	-12	-4
COc1ccc(-n2nc3c(N4CCC(C(=O)N5CCC(C)CC5)CC4)nnc(C)c3c2C)cc1	-16	-2	55*	17	-1	-2
O=C(Nc1nc2ccccc2[nH]1)Nc1ccccc1F	-9	8	?	22	41	-37
O=C1c2ccccc2S(=O)(=O)c2cc(N3CCOCC3)ccc21	71*	nt	31	14	44	31
COc1cc(OC)cc(C2=Cc3ccccc3C(CC(C)=O)N2c2ccc(-c3cncnc3)cc2)c1 (stereo not given)	16	nt	nt	nt	-20	nt
C[C@@H]1C(NC(=O)c2ccccc2)CC2CC1C2(C)C (stereo not given in full)	2	0	73*	21	12	-3
COc1ccc(NC(=O)Nc2ccc3nc([C@@H]4O[C@H](CO)[C@@H](O)[C@H](O)[C@H]4O)[nH]c3c2)cc1OC1CCCC1	4	nt	nt	nt	1	nt
Cc1nccn1CC(=O)N/N=C/c1ccccc1O	-3	4	43	14	19	3
O=C(C[C@@H]1C[C@H]2c3cc(NC(=O)C4CCC4)ccc3O[C@H]2[C@@H](CO)O1)NCc1ccc(-c2ccccc2)cc1	18	nt	nt	nt	22	0
COC(=O)c1cn(NC(=O)C2CCC(C)CC2)c(=O)c2ccccc12 (stereo not given)	-4	3	81*	33	2	15
CCC(NC(=O)/C(=C\c1ccc2c(c1)OCO2)NC(C)=O)C(=O)O (stereo not given)	7	0	59*	27	-2	-4
COc1cccc(S(=O)(=O)Nc2ccc3c(c2)OCCO3)c1	76*	5	-44	-31	52*	-2
SMILES	TWEAK-Fn14 inh	HSP90 inh	HSF-1 act	HSF1 inhib	TROY signal inh	EBV LMP1 NFkB
CCOCc1nc(N)nc(N)c1-c1cccc(Cl)c1	19	nt	nt	nt	-16	3
CCOc1ccc(NCc2nnc(SCC(=O)Nc3nc(-c4ccccc4)cs3)n2-c2ccccc2)cc1	-3	6	-68	-67*	-3	-4
O=C(Nc1ccccc1)N1CCCC1	-11	7	-8	-18	15	2
Cc1nc2ccccn2c1C(=O)/C=C/c1ccc(F)cc1	41	-2	200*	175	7	3
Cc1ccc2nc(-c3ccc(NC(=S)NC(=O)CC(C)C)cc3)sc2c1	-6	-9	22	4	-43	-34
COc1cc(NCCCNC(C)C)c2nccc(C)c2c1	12	nt	nt	nt	7	6
O=C(Nc1ccccc1O)c1ccc([N+](=O)[O-])cc1	110*	0	24	14	-28	26
CCCCN(C)c1c(C)nc2ccc(C(=O)NCCOc3ccc(OC)cc3)cn12	20	nt	nt	nt	34	nt
NC(=O)NC(=O)CSc1nc2sc(-c3ccccc3)cc2c(=O)n1-c1ccccc1	58*	2	-11	-13	13	10
COCCNc1nc(NCc2ccccc2)nc2ccsc12	24	nt	nt	nt	39	nt
CCC(C)(C)C1CCc2[nH]nc(C(=O)N/N=C(\C)c3ccco3)c2C1 (stereo not given)	44	12	5	2	68*	-8
CSCC[C@@H](C(=O)Nc1ccc2c(c1)OCCO2)N1Cc2ccccc2C1=O	24	1	-17	-22	6	-7
Cc1nc2cc(NC(=O)Nc3cccc([N+](=O)[O-])c3)ccc2n1C	12	6	54*	27	-20	-24
Cc1ccc(/C=C/C(=O)N2CC(C)CC(C)C2)o1 (stereo not given)	18	1	51*	44	5	-23
Cc1cccc(C(=O)N2CCC(C)(C(=O)NS(=O)(=O)C3CC3)C2)c1C (stereo not given)	-4	nt	nt	nt	-15	nt
O=c1cnnc(N/N=C/c2ccccn2)[nH]1	-7	-1	-26	-18	20	76*
O=C(Nc1ccc(F)cc1)N1CCOCC1	-6	0	-64	-53*	7	-8
Cc1nn(-c2ccccc2)c(Cl)c1/C=N/Nc1ccc(S(=O)(=O)Nc2ccccc2C(=O)O)cc1[N+](=O)[O-]	-4	-2	-7	2	52*	0
Cc1nn(-c2ccccc2)c(C)c1/C=N/NC(=O)c1cc(-c2ccc(Cl)s2)[nH]n1	59*	1	-5	1	13	22
Cc1csc(NC(=O)C(Cc2ccccc2)n2cccc2)n1 (stereo not given)	-16	1	2	-14	-20	-15
CC(C)C[C@H]1CN([C@@H](Cc2ccc(O)cc2)CN2CCC[C@H]2CN2C(=O)C(=O)NC[C@@H]2Cc2ccccc2)C(=O)C(=O)N1CC1CCCCCC1	4	nt	nt	nt	7	nt
Cc1ccc(S(=O)(=O)N(C)c2ccccc2C(=O)NC2CCCC2)cc1	7	-1	-76	-72*	-10	5
CCc1nc2c(OCc3ccc(OC(F)F)cc3)cccn2c1N(C)C(=O)c1cccs1	-7	nt	nt	nt	0	nt
COCCNC(=O)C1CCC(Cn2c(=S)[nH]c3ccccc3c2=O)CC1 (stereo not given)	-14	0	-9	4	-12	4
NC(c1ccccc1)c1csc(Nc2ccc(C(=O)c3ccccc3)cc2)n1 (stereo not given)	-10	nt	nt	nt	1	nt
